According to PubChem BioAssay (EPA / NIEHS):
Active and inactive are the calls of the source. Rule for the calls: active = hit-call score of the fitted dose curve at least 0.9, where 1 is the maximum; inactive = score below 0.9.

These compounds were tested against Signal transducer and activator of transcription 3 (Homo sapiens) (UniProt P40763) (assay: ATG_STAT3_CIS: Attagene CIS-FACTORIAL HepG2 Assay for human Signal Transducer and Activator of Transcription 3 (STAT3) (AID 2282963)). Settings: HepG2, Attagene cis-factorial STAT3 reporter transcription; actives raise or lower the signal.
Sequence of Signal transducer and activator of transcription 3 (Homo sapiens) (P40763 whole entry, looked up): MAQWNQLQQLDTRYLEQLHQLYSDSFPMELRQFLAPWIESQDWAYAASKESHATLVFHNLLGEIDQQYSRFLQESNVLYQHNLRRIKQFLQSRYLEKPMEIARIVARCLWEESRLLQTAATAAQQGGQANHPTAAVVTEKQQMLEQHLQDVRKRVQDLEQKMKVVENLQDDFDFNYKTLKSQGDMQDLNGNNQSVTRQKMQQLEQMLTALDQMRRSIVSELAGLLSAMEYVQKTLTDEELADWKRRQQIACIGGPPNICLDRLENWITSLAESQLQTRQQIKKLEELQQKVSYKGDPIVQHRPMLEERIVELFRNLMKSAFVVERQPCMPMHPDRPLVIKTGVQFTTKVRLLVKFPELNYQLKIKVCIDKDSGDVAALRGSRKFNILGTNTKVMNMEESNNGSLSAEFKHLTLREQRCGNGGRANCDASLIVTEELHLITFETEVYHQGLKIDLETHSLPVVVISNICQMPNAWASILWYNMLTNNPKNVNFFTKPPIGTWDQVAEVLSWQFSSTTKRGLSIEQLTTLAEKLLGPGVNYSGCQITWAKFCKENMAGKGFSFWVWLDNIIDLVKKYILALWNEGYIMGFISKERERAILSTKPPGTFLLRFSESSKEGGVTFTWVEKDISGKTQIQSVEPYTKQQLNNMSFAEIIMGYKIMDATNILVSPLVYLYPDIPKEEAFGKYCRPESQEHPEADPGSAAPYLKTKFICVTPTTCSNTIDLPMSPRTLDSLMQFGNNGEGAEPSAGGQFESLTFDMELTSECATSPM
Procedure: ATG_CIS is a cell-based, multiplexed-readout assay that uses HepG2, a human liver cell line, with measurements taken at 24 hours after chemical dosing in a 24-well plate.ATG_STAT3_CIS is one of 52 assay component(s) measured or calculated from the ATG_CIS assay. It is designed to make measurements of mRNA induction, a form of inducible reporter, as detected with fluorescence intensity signals by Reverse transcription polymerase chain reaction (RT-PCR) and Capillary electrophoresis technology.Data from the assay component ATG_STAT3_CIS was analyzed into 1 assay endpoint. This assay endpoint, ATG_STAT3_CIS, was analyzed with bidirectional fitting relative to DMSO as the negative control and baseline of activity. Using a type of inducible reporter, measures of mRNA for gain or loss-of-signal activity can be used to understand the reporter gene at the transcription factor-level as they relate to the gene STAT3. Furthermore, this assay endpoint can be referred to as a primary readout, because this assay has produced multiple assay endpoints where this one serves a reporter gene function. To generalize the intended target to other relatable targets, this assay endpoint is annotated to the dna binding intended target family, where the subfamily is stat protein.
Human liver HepG2 cells are transiently transfected with multiple reporter transcription units (MRTUs) in 6-well plates using FuGene 6 reagent (Roche; 3 ml FuGene/1 mg DNA). The MRTU constructs are regulated by a cis-regulating element (promoter). […] A major difference between the CIS and TRANS system is that in CIS activities of endogenous TFs are measured, whereas the TRANS assay evaluates changes in activities of exogenous, chimeric NR-Gal4 proteins. […] At the end of 24 hour incubation, total RNA was isolated using TriZol reagent (Invitrogen). The isolated RNA is then reverse-transcribed using oligo(dT) primer and Mo-MLV reverse transcriptase (Invitrogen) with DNAse I (Ambion) treatment for 30 min. The one-tenth of the produced cDNA was amplified by PCR using Taq DNA polymerase (Invitrogen) and two reporter sequence-specific primers. The PCR products were fluorescently labeled by primer extension with 6-arboxyfluorescein (6-FAM) 5'-labeled reporter sequence-specific primer (2 min at 95 C, 20 s at 68 C and 10 min at 72 C) and these products were digested with 5U of HpaI (New England Biolabs) for 2h at 37 C. The fragments were purified using Qiaquick PCR columns (Qiagen), analyzed on an ABI 3130xL genetic analyzer (Applied Biosystems) with peak positions identified by using a set of X-rhodamine (ROX)-labeled MapMarker1000 molecular weight standards (BioVentures). The raw capillary electrophoresis data was processed using Attagraph software (Attagene).

outcome, inactive:
Oc1ccc(Cl)cc1C1CCCC1, CC(O)(P(=O)(O)O)P(=O)(O)O, CCCCC(CC)COC(=O)CS (stereo not given), C=C(C)C(=O)OCC1CCCO1 (stereo not given), C/C=C(\C)C(=O)OCC/C=C\CC, Cc1ccccc1S(=O)(=O)O, COc1cccc(OC)c1C(=O)O, C[C@H]1C[C@H]2[C@@H]3CCC4=CC(=O)C=C[C@]4(C)[C@@]3(F)[C@@H](O)C[C@]2(C)[C@@]1(O)C(=O)CO, Cc1ccccc1S(N)(=O)=O, Cc1ccnc(N)c1, Clc1ccccn1, CCO[Si](CCCN)(OCC)OCC, N#CCN(CC#N)CCN(CC#N)CC#N, c1cc(N(CC2CO2)CC2CO2)ccc1Cc1ccc(N(CC2CO2)CC2CO2)cc1 (stereo not given), NC(=O)c1ccc(N)cc1, CC[N+](CC)(CC(=O)Nc1c(C)cccc1C)Cc1ccccc1 (tested in a mixture with another compound), COCCCN, CN(C)N=Nc1ccccc1, CCCN[C@H]1CCc2nc(N)sc2C1, CC(C)=CCOC(=O)c1ccccc1, C=CCOC(=O)C(=C)C, NC(=O)c1ccc([N+](=O)[O-])cc1Cl, CCCC[N+]1(C)CCCC1, CCOC(=O)c1ccccc1, CC1=NN(c2cc(Cl)c(S(=O)(=O)O)cc2Cl)C(=O)C1N=Nc1ccc(S(=O)(=O)O)cc1 (stereo not given), CCC(C)(CCC(C)C)C(=O)O (stereo not given), CCC(C)C1N=C(C)C(C)S1 (stereo not given), CC1=CCCC(C)(C)C12CCC(C)O2 (stereo not given), CC(=O)Nc1c(I)c(NC(C)=O)c(I)c(C(=O)O)c1I, F[B-](F)(F)F, Nc1ccc(S(=O)(=O)Nc2cnc3ccccc3n2)cc1, COc1c2occc2cc2ccc(=O)oc12, c1cc[c]([Bi]([c]2ccccc2)[c]2ccccc2)cc1, Cc1cccnc1, CC(=O)c1nccs1, CCCCCCOC(=O)CCCCCCCC(=O)OCCCCCC, CNC[C@H](O)[C@@H](O)[C@H](O)[C@H](O)CO, COc1ccccc1OCC(O)CO (stereo not given), Oc1ccc(Oc2ccccc2)cc1, CCCC(=O)OC/C=C(\C)CCC=C(C)C
